Results filed as inconclusive are left out. Values without a mark were called inactive. The source made the active and inactive calls. Calls come from the whole dose curve; as a rule, active = well fitted curve in the direction sought with a large enough effect; inconclusive = small, poorly fitted or top-dose-only effect, or another doubt; inactive = no such curve, though single readings can be large; an effect the other way counts as inactive or inconclusive.
Experiment: Viability qHTS for spleen associated tyrosine kinase inhibitor (SYKi) drug resistant MV4-11 cells (AID 1963824); note: nearly all actives have a fitted effect of over 35% in size; note: potency is the fitted concentration of half-maximal effect
Conditions: SYKi-resistant MV4-11 viability, CellTiter-Glo, 72 h; series mostly up to 45 µM; viability, % of control: at the top concentration
In short: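 SYK inhibitor-resistant MV4-11 AML cells, 500 per well, added to predispensed compounds and incubated 72 hr at 37 C, 5% CO2. Viability measured by CellTiter-Glo luminescence after 10 min at room temperature.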

Structure (SMILES) | Potency | viability, % of control
CC[C@@H](CO)NC(=O)[C@@H]1C=C2c3cccc4c3c(cn4C)C[C@H]2N(C)C1 | 9.44 µM (active) | 
CN(C(=O)C(c1ccccc1)c1ccccc1)[C@H](CN1CC[C@H](O)C1)c1ccccc1 | 20.6 µM (active) | 
c1cc2c(c(N3CCNCC3)c1)OCCO2 |  | 75.5%
CC12CCC3C(C1)c1c(cc(O)c(C(=O)c4ccccc4)c1OC3(C)C)O2 (configuration not stated) | 14.3 µM (active) | 
O=c1[nH]c2ccccc2n1C1CCNCC1 |  | 98.5%
CC[C@@H](C)[C@H]1C(=O)O[C@H](C(C)C)C(=O)N(C)[C@@H](C(C)C)C(=O)O[C@H](C(C)C)C(=O)N(C)[C@@H](C(C)C)C(=O)O[C@H](C(C)C)C(=O)N1C | 2.73 µM (active) | 
CC(C)(O)C(=O)Nc1ccc([N+](=O)[O-])c(C(F)(F)F)c1 | 18.6 µM (active) | 
CCCN1CCC[C@@H]2Cc3nc(N)ncc3C[C@H]21 |  | 71.2%
Clc1ccccc1C(c1ccccc1)(c1ccccc1)n1cccn1 | 16.6 µM (active) | 
COP(=S)(OC)Oc1ccc(S(=O)(=O)N(C)C)cc1 |  | 67.9%
Cc1cc(SCc2sc(-c3ccc(C(F)(F)F)c(F)c3)nc2C)ccc1OCC(=O)O | 18.6 µM (active) | 
CC(C)[C@H]1C(=O)N[C@H](CO)Cc2c[nH]c3cccc(c23)N1C | 0.288 µM (active) | 
CCC(C)(C)c1ccc(O)cc1 |  | 78.2%
COc1ccc(C(=O)c2c(C)n(CCN3CCOCC3)c3ccccc23)cc1 | 16.6 µM (active) | 
CCN(CC)CCc1c[nH]c2ccccc12 |  | 63.3% [at 155 µM]
C[C@H]1CNCCc2ccc(Cl)cc21 |  | 83.8%
C#CCOC(C(=O)OCCN(C)C)(c1ccccc1)c1ccccc1 |  | 73.9%
COC(=O)[C@@]12OC[C@]34[C@H]([C@@H](O)[C@@H]1O)[C@@]1(C)CC(=O)C(O)=C(C)[C@@H]1C[C@H]3OC(=O)[C@H](OC(=O)/C=C(\C)C(C)C)[C@@H]24 | 0.0132 µM (active) | 
CCOC(=O)Nc1ccc(NCc2ccc(F)cc2)cc1N | 18.6 µM (active) | 
Cn1cc(C2=C(c3cn(C4CCN(Cc5ccccn5)CC4)c4ccccc34)C(=O)NC2=O)c2ccccc21 | 5.25 µM (active) | 
COc1ccc2c(c1OC)CN1CCc3cc4c(cc3C1C2)OCO4 (configuration not stated) | 4.11 µM (active) | 
CCc1c(C(=O)C(N)=O)c2c(OCC(=O)O)cccc2n1Cc1ccccc1 |  | 85.5%
CNC(=O)c1ccc(N2C(=S)N(c3ccc(C#N)c(C(F)(F)F)c3)C(=O)C23CCC3)cc1F | 18.6 µM (active) | 
CC(C)(C)C(O)C(Oc1ccc(Cl)cc1)n1cncn1 (configuration not stated) | 21.7 µM (active) | 
COc1cc(C(=O)N2CC[C@@H](O)[C@@H](N)C2)cc2nc(-c3cc4ccccc4n3CC3CC3)n(C)c12 | 9.34 µM (active) | 
COc1ccc(C(c2ccc(OC)cc2)C(Cl)(Cl)Cl)cc1 | 21.5 µM (active) | 

Experiment: Quantitative highthroughput screen to assess conditional lethalithy of NOMO1 cells grown in RPMI1640 with untreated serum (RPMI+s) (AID 1963876);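 note: 100% = DMSO wells and 0% = empty wells without cells; nearly all actives have a fitted effect of over 35% in size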
Conditions: NOMO1 AML cells in RPMI+serum, CellTiter-Glo viability, 48 h; series mostly up to 45.8 µM; viability: at the top concentration
In short: (§1)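 Each medium arm—HPLM with 10% dialyzed FBS, or RPMI1640 with 5 mM glucose and 10% untreated or dialyzed FBS—was screened against an 11-point, 3-fold compound titration for 48 h at 37 °C, with CellTiter-Glo luminescence as endpoint.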

Structure (SMILES) | viability
C[C@]12CCC(=O)C=C1CC[C@@H]1[C@H]3CC[C@](C)(O)[C@@]3(C)CC[C@@H]12 | 96.8% [at 92.2 µM]
Clc1ccccc1C(c1ccccc1)(c1ccccc1)n1cccn1 | 105%
Cc1cc(SCc2sc(-c3ccc(C(F)(F)F)c(F)c3)nc2C)ccc1OCC(=O)O | 98.2%
CCc1c(C(=O)C(N)=O)c2c(OCC(=O)O)cccc2n1Cc1ccccc1 | 99.6%

Experiment: Quantitative highthroughput screen to assess conditional lethalithy of NOMO1 cells grown in RPMI1640 with dialyzed fetal bovine serum (RPMI+ds) (AID 1963877); note: nearly all actives have a fitted effect of over 30% in size; note: potency is the fitted concentration of half-maximal effect;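 for Viability: 100% = DMSO control wells and 0% = empty wells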
Conditions: NOMO1 in RPMI+dialyzed FBS viability, ATP luminescence, 48 h; series mostly up to 45.8 µM; viability: at the top concentration
In short: as §1

Structure (SMILES) | viability [%] | Potency
O=C(O)C(=O)c1cn(Cc2ccccc2)c2ccc(-c3ccc(OC(F)(F)F)cc3)cc12 | 93.2 | 
C#CC1(O)CCC2C3CCC4=CC(=O)CCC4(C)C3CCC21C (configuration not stated) | 105 | 
CN(C)[C@@H]1C(=O)C(C(N)=O)=C(O)[C@@]2(O)C(=O)C3=C(O)c4c(O)cccc4[C@@](C)(O)[C@H]3C[C@@H]12 | 96 | 
O=c1[nH]c2ccccc2n1C1CCN(Cc2ccc(-c3[nH]c4cc5ncnc5cc4nc3-c3ccccc3)cc2)CC1 | 92 | 
CC(C)(O)C(=O)Nc1ccc([N+](=O)[O-])c(C(F)(F)F)c1 |  | 1.87 µM (active)
Cc1cc(SCc2sc(-c3ccc(C(F)(F)F)c(F)c3)nc2C)ccc1OCC(=O)O | 104 | 
COc1ccc2c(c1OC)CN1CCc3cc4c(cc3C1C2)OCO4 (configuration not stated) |  | 1.66 µM (active)
CNC(=O)c1ccc(N2C(=S)N(c3ccc(C#N)c(C(F)(F)F)c3)C(=O)C23CCC3)cc1F | 104 | 
COc1cc(C(=O)N2CC[C@@H](O)[C@@H](N)C2)cc2nc(-c3cc4ccccc4n3CC3CC3)n(C)c12 |  | 1.17 µM (active)

Experiment: Quantitative highthroughput screen to assess conditional lethalithy of NOMO1 cells grown in Human Plasma-Like Medium with dialyzed fetal bovine serum (HPLM+ds) (AID 1963878);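 note: 100% = DMSO wells and 0% = empty wells on each plate; nearly all actives have a fitted effect of over 35% in size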
Conditions: NOMO1 AML cells in HPLM+ds, CellTiter-Glo viability, 48 h; series mostly up to 45.8 µM; viability: at the top concentration
In short: as §1

Structure (SMILES) | viability
COC1=C[C@@H]2[C@@H]3Cc4ccc(OC)c(O)c4[C@]2(CCN3C)CC1=O | 79.7%
CN(C)[C@@H]1C(=O)C(C(N)=O)=C(O)[C@@]2(O)C(=O)C3=C(O)c4c(O)cccc4[C@@](C)(O)[C@H]3C[C@@H]12 | 105%
C[C@]12CCC(=O)C=C1CC[C@@H]1[C@H]3CC[C@](C)(O)[C@@]3(C)CC[C@@H]12 | 93.9% [at 92.2 µM]
Clc1ccccc1C(c1ccccc1)(c1ccccc1)n1cccn1 | 113%
Cc1cc(SCc2sc(-c3ccc(C(F)(F)F)c(F)c3)nc2C)ccc1OCC(=O)O | 97%
COc1ccc(C(=O)c2c(C)n(CCN3CCOCC3)c3ccccc23)cc1 | 87.4%
Cn1cc(C2=C(c3cn(C4CCN(Cc5ccccn5)CC4)c4ccccc34)C(=O)NC2=O)c2ccccc21 | 115%
CNC(=O)c1ccc(N2C(=S)N(c3ccc(C#N)c(C(F)(F)F)c3)C(=O)C23CCC3)cc1F | 110%
